From PubChem
C diff growth – blocks growth of Clostridium difficile; Clostridium difficile clinical isolate growth, OD600, 24 h; stronger effect = lower value; growth activity, negative = inhibition, % at 16 µg/mL (by protocol); hit rate 0.25% among 86,000;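 active = mean growth activity at or below -80% and every replicate also at or below -80%; inconclusive = mean at or below -80% but some replicate above -80%; inactive = mean growth activity above -80%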;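 note: 0% = DMSO wells and -100% = levofloxacin 16 µg/mL wells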
T cruzi growth-1 – T. cruzi proliferation inhibition. T. cruzi beta-gal in NIH3T3, GalScreen luminescence, 90 h. hit rate 5.9% among 77,000. AID 624255. inhibition, % at 8.34 µM;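 active = mean inhibition above about 93%, with at least 55% of replicates each passing it, limit read from the data, passing the limit was not always enough; inconclusive = only one of those two conditions holds; inactive = neither condition holds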
Pf Dd2 inh – blocks growth of Plasmodium falciparum Dd2 parasites; P. falciparum Dd2 growth, SYBR Green, 72 h; stronger effect = lower value; activity change, % at 10 µM; hit rate 2.3% among 94,000; in the data active = activity change below about -80%; inconclusive = no clear call, values can overlap the other calls
T cruzi growth-2 – inhibitors of T. cruzi proliferation | shares compounds with T cruzi growth-1 | hit rate 72% among 5,600 | inhibition, % at 8.35 µM | T. cruzi beta-gal in NIH3T3, GalScreen luminescence, 90 h;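 active = mean replicate inhibition above about 95% and at least 55% of replicates individually reaching it, limit read from the data; inconclusive = only one of the two criteria is met; inactive = neither criterion is met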
T cruzi growth-3 – Trypanosoma cruzi proliferation inhibition | shares compounds with T cruzi growth-1 | T. cruzi beta-gal in NIH3T3, GalScreen luminescence, 90 h | inhibition, % at 2.09 µM | hit rate 21% among 5,600 | AID 651740;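 active = mean inhibition above about 95%, with at least 55% of replicates also reaching it, limit read from the data; inconclusive = meets just one of the two conditions; inactive = meets neither condition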;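 note: plate controls were neutral control median for no effect and positive control median for full effect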
NIH3T3 tox – NIH/3T3 (mouse) viability loss. AID 651742. hit rate 14% among 5,600. NIH/3T3 viability, CellTiter-Glo ATP luminescence, 90 h. cytotoxicity (signal decrease), % at 8.35 µM. shares compounds with T cruzi growth-1;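 active = mean signal decrease across replicates above about 35% based on untreated-well scatter, with enough replicates individually passing, limit read from the data; inconclusive = no rule stated though some were filed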;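 note: 0% = median of neutral control wells and 100% = median of positive control wells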
NIH3T3 tox 2 – cytotoxicity in mouse NIH/3T3 fibroblasts; shares compounds with T cruzi growth-1; NIH/3T3 viability, CellTiter-Glo ATP luminescence, 90 h; inhibition, % at 24.9 µM; hit rate 56% among 5,600;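 active = mean loss of cell viability signal at or above a set limit, and enough replicates individually reaching it; inconclusive = meets only the mean limit or only the replicate share; inactive = meets neither condition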;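 note: 0% = median of neutral control wells and 100% = median of positive control wells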
An asterisk follows results filed as active; ? = inconclusive; . = no result given. Sampled rows, rich in hits. Any-hit rate of the full collection: about 6.8%.

SMILES | C diff growth | T cruzi growth-1 | Pf Dd2 inh | T cruzi growth-2 | T cruzi growth-3 | NIH3T3 tox | NIH3T3 tox 2
COc1ccc(NC(=O)N[C@H]2CC[C@@H](CCNC(=O)c3ccccc3F)O[C@@H]2CO)cc1 | -2 | -10 | -15 | . | . | . | .
O=C(C[C@@H]1C=C[C@H](NC(=O)c2ccc(F)cc2)[C@@H](CO)O1)NCCc1ccncc1 | . | 18 | 11 | . | . | . | .
COc1ccc(S(=O)(=O)N[C@H]2CC[C@H](CCNC(=O)Cc3ccccn3)O[C@H]2CO)cc1 | . | -39 | 26 | . | . | . | .
Cc1cccc(S(=O)(=O)N2C[C@@H](O)COC[C@@H]3O[C@@H](CC(=O)Nc4ccc(-c5ccccc5)cc4)CC[C@H]32)c1 | 8 | 72 | -61 | . | . | . | .
Cc1ccc(S(=O)(=O)N(C)C[C@H]2Oc3ccc(NC(=O)CCN4CCOCC4)cc3CC(=O)N([C@@H](C)CO)C[C@H]2C)cc1 | 5 | 46 | -9 | . | . | . | .
C[C@H](CO)N1C[C@H](C)[C@H](CN(C)Cc2ccncc2)Oc2cc(-c3ccccc3)ccc2S1(=O)=O | . | 95* | -40 | 105* | 99* | 24 | 40*
COc1ccccc1-c1ccc2c(c1)O[C@@H](CN(C)C(=O)c1ccncc1)[C@@H](C)CN([C@H](C)CO)S2(=O)=O | 2 | 105* | -1 | 94 | 76 | 4 | ?
CO[C@@H]1CN(C)C(=O)c2cc(NC(=O)C3CCCC3)ccc2OC[C@@H](C)N(CCC(F)(F)F)C[C@@H]1C | . | 1 | . | . | . | . | .
CCCNC(=O)N1[C@H](C#N)[C@H](c2ccccc2-c2cccc(OC)c2)[C@@H]1CO | 1 | . | -19 | . | . | . | .
CC(C)(O)C#Cc1ccc([C@@H]2[C@H]3CN(Cc4ccccc4F)CCCCN3[C@H]2CO)cc1 | 13 | 26 | 5 | . | . | . | .
CO[C@H]1CN(C)C(=O)c2ccc(NS(=O)(=O)c3ccc(Cl)cc3)cc2OC[C@@H](C)NC[C@@H]1C | 2 | -10 | 8 | . | . | . | .
O=C(Nc1cc(F)ccc1F)N1CCCCN2[C@H](CO)[C@H](c3ccc(-c4ccccc4)cc3)[C@H]2C1 | 48 | 41 | -71 | . | . | . | .
C[C@@H]1CN([C@@H](C)CO)C(=O)c2cc(NS(=O)(=O)c3cccs3)ccc2O[C@@H]1CN(C)CC1CC1 | 2 | 99* | 8 | 77 | 32 | 17 | 10
OC[C@@H]1[C@@H](c2ccc(C#CC3(O)CCCC3)cc2)[C@H]2CN(Cc3ccccc3F)CCCCN12 | 3 | 105* | -26 | 67 | 20 | 1 | 58*
CO[C@@H]1CN(C)C(=O)c2cc(NS(=O)(=O)c3cn(C)cn3)ccc2OC[C@H](C)N(C)C[C@@H]1C | 2 | -14 | 17 | . | . | . | .
CCN1[C@@H]2Cn3c(ccc(C4=CCCC4)c3=O)[C@H]1[C@@H](C(=O)NCc1ccccn1)[C@@H]2CO | -4 | 99* | -4 | 9 | -9 | -14 | -7
C[C@@H]1CN([C@@H](C)CO)C(=O)c2cc(NC(=O)Nc3ccccc3)ccc2O[C@@H](C)CCCCO[C@@H]1CN(C)S(=O)(=O)c1ccccc1 | . | -16 | -67 | . | . | . | .
COc1ccc(C#Cc2ccc([C@H]3[C@@H](CO)N4CCCCN(C(=O)Nc5ccccc5F)C[C@@H]34)cc2)cc1 | -8 | 140* | -79 | ? | 114* | ? | 40*
C[C@H](CO)N1C[C@H](C)[C@@H](CN(C)C(=O)Nc2ccc(C(F)(F)F)cc2)OCCCC[C@H](C)Oc2ccc(NS(=O)(=O)c3ccc(Cl)cc3)cc2C1=O | -4 | 92 | -75 | . | . | . | .
O=C(Cc1ccccc1)N1CC(=O)N2[C@H](C1)[C@H](c1ccc(C#CCc3ccccc3)cc1)[C@@H]2CO | -15 | . | -28 | . | . | . | .
O=C(C[C@@H]1CC[C@H]2[C@@H](COC[C@@H](O)CN2Cc2ccc(Oc3ccccc3)cc2)O1)Nc1nccs1 | 41 | 117* | -58 | 101* | 55 | 24 | 97*
O=C(Nc1ccc(F)cc1)N[C@@H]1C[C@@H]2O[C@H](CO)CC[C@@H]2O[C@@H]1CCc1ccc(-c2ccccc2)cc1 | 4 | . | -65 | . | . | . | .
C[C@H](CO)N1C[C@H](C)[C@@H](CN(C)Cc2ccc3c(c2)OCO3)Oc2ccc(NS(=O)(=O)c3ccccc3)cc2C1=O | . | -3 | 30 | . | . | . | .
C[C@H]1CN([C@@H](C)CO)C(=O)c2cc(-c3ccccc3F)cnc2O[C@H]1CN(C)Cc1cccc(F)c1 | . | . | -25 | . | . | . | .
C/C=C/c1ccc([C@@H]2[C@H](CO)N(C(C)=O)[C@H]2CNC(=O)c2ccccc2)cc1 | 12 | 36 | 23 | . | . | . | .
SMILES | C diff growth | T cruzi growth-1 | Pf Dd2 inh | T cruzi growth-2 | T cruzi growth-3 | NIH3T3 tox | NIH3T3 tox 2
C[C@@H]1CN([C@H](C)CO)C(=O)c2cccc(NC(=O)Nc3ccc(F)cc3)c2O[C@H]1CN(C)Cc1ccc(C(=O)Nc2ccccc2N)cc1 | 5 | . | -78 | . | . | . | .
CC(C)CC#Cc1ccc2c(c1)O[C@@H](CN(C)Cc1ccccc1F)[C@@H](C)CN([C@@H](C)CO)S2(=O)=O | . | 127* | -33 | 92 | 112* | -1 | 105*
CC(C)C#Cc1cnc2c(c1)C(=O)N([C@@H](C)CO)C[C@H](C)[C@@H](CN(C)C(=O)CCN1CCCCC1)O2 | 1 | 16 | . | . | . | . | .
COCC(=O)Nc1ccc2c(c1)[C@@H]1C[C@@H](CC(=O)N3CCN(C)CC3)O[C@@H](CO)[C@@H]1O2 | 0 | 7 | 16 | . | . | . | .
N#Cc1ccc(-c2ccc3c(c2)[C@H]2[C@H](CCN2C(=O)Cc2ccccc2)[C@@H](CO)N3)cc1 | -3 | 81 | -23 | . | . | . | .
O=C(c1ccc(F)cc1)N1CCCCN2[C@H](C1)[C@@H](c1ccc(-c3ccccc3)cc1)[C@@H]2CO | 3 | 67 | -49 | . | . | . | .
Cc1ccc(S(=O)(=O)Nc2ccc3c(c2)CC(=O)N([C@@H](C)CO)C[C@H](C)[C@H](CN(C)S(=O)(=O)c2ccc(C)cc2)O3)cc1 | 12 | 26 | -40 | . | . | . | .
COc1cccc(NC(=O)N2C[C@H](O)COC[C@H]3O[C@@H](CC(=O)NC4Cc5ccccc5C4)CC[C@@H]32)c1 | -4 | 109* | 13 | -7 | -42 | -16 | -4
C[C@H](CO)N1C[C@H](C)[C@H](CN(C)Cc2ccccc2)Oc2ccc(NS(=O)(=O)c3cccs3)cc2C1=O | 3 | 33 | 2 | . | . | . | .
CC(C)CC#Cc1ccc2c(c1)O[C@H](CN(C)C(=O)Cc1cccnc1)[C@H](C)CN([C@H](C)CO)S2(=O)=O | 4 | . | 12 | . | . | . | .
COc1ccc(S(=O)(=O)Nc2ccc3c(c2)C(=O)N([C@H](C)CO)C[C@H](C)[C@@H](CN(C)Cc2ccc(C(=O)O)cc2)OCCCC[C@H](C)O3)cc1 | -2 | 33 | -8 | . | . | . | .
